Source: PubChem BioAssay AID504727 (Broad Institute, 2011)
Calls of active or inactive are those of the source.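 The calls were made as follows: active = fitted half-maximal concentration AC50 at or below ten times the highest valid tested dose, with signal falling as DNA is displaced (actives reach about 34 µM in these data); inconclusive = flat fit at moderate signal loss, or poor fit quality; inactive = the rest, including signal rising instead of falling.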

Assay: acridine orange-DNA binding displacement – biochemical, fluorescence polarization, cherry-picked samples, set 2, artefact control for KSHV LANA DNA-binding inhibitor project, dose response (AID 504727)
Conditions: series mostly up to 35 µM
For `CC(C(=O)O)N1C(=O)/C(=C/C=C/c2ccco2)SC1=S` (stereo not drawn), the AC50 was “inactive”. With `CC(OC(=O)CCN1C(=O)C2CC=CCC2C1=O)C(=O)Nc1ccc(F)cc1` (stereo not drawn) the AC50 was “inactive”. For `CCc1ccc(C2CC(c3cccc(Cl)c3)n3nc(N)nc3N2)cc1` (stereo not drawn), the AC50 was “inactive”. In the case of `COc1cc(C(=S)N2CCN(c3cccc(Cl)c3)CC2)ccc1O`, the AC50 is reported as “inactive”. In the case of `O=c1cc2c(=O)oc3cc(O)c(O)oc3c2c(O)c1O`, the AC50 is reported as “inactive”. In the case of `NC(=O)C1(N2CCCCC2)CCN(Cc2ccc(Br)cc2)CC1`, the AC50 is reported as “inactive”. For `CCOC(=O)C1C2C=CC3(CN(c4cccc(Cl)c4)C(=O)C13)O2` (stereo not drawn), the AC50 was “inactive”. With `O=C(c1cccc(S(=O)(=O)NCc2ccccc2)c1)N1CCN(c2ccccc2Cl)CC1` the AC50 was “inactive”. With `Cc1ccc(S(=O)(=O)Nc2ccc(Br)cc2C(NCC(=O)O)c2ccccc2)cc1` (stereo not drawn) the AC50 was “inactive”. With `COc1cc2c(cc1OC)CN(C(=O)c1ccc(S(=O)(=O)N3CCCC3)cc1)CC2` the AC50 was “inactive”. For `Cc1ccc(NC(=S)N/C(=N/S(=O)(=O)c2ccccc2)c2ccccc2)cc1`, the AC50 was “inactive”. In the case of `CC(C)N(C(=S)Nc1cccnc1)c1ccccc1`, the AC50 is reported as “inactive”. With `O=C(Cn1nc(Cc2ccncc2)c2ccccc2c1=O)N1CCN(C(=O)c2ccco2)CC1` the AC50 was 4.26 µM (active). With `CC(=O)OCCn1c2nc(=O)[nH]c(=O)c-2nc2cc(C)c(C)cc21` the AC50 was 0.342 µM (active). With `Cc1ccc(N2CC(C(=O)Nc3nnc(SCC(=O)Nc4nc(C)cs4)s3)CC2=O)cc1` (stereo not drawn) the AC50 was “inactive”. In the case of `CC(C)C(=O)N1CCN(c2ccccc2NC(=S)NC(=O)c2ccco2)CC1`, the AC50 is reported as “inactive”. For `CCCn1c(SCC(=O)NCc2cccs2)nc2c1c(=O)n(C)c(=O)n2C`, the AC50 was “inactive”. For `CCOC(=O)CN1NC2(CCCCCC2)NC1=S`, the AC50 was “inactive”. In the case of `CCN(CC)C(=S)SC1CCCCN(C(=O)c2ccccc2)C1=O` (stereo not drawn), the AC50 is reported as “inactive”. In the case of `CCN(CC)c1ccc2cc(S(=O)(=O)c3ccc(C)cc3)c(=O)oc2c1`, the AC50 is reported as “inactive”. With `CCOC(=O)c1c(C)n(C)c2ccc(OCCN(C)C)cc12` the AC50 was “inactive”. In the case of `COc1ccc(Cn2nnc3c(=O)[nH]c(C4CCCN(C(=O)c5ccccc5)C4)nc32)cc1` (stereo not drawn), the AC50 is reported as “inactive”. With `CN(C)/C=N/c1nc2nccc(-c3ccc(Cl)cc3)n2n1` the AC50 was “inactive”. In the case of `O=C(O)C1C2C=CC(CC2)C1C(=O)O` (stereo not drawn), the AC50 is reported as “inactive”. In the case of `CCc1ccc[n+](-c2[nH]c(=O)sc2/C=N/NC([S-])=Nc2ccccc2)c1`, the AC50 is reported as 14.8 µM (active). With `CN(c1ccc(OCC(=O)OCC(=O)c2c(N)n(C)c(=O)n(C)c2=O)cc1)S(=O)(=O)c1ccc2ccccc2c1` the AC50 was “inactive”. With `O=S(=O)(O)c1cc(Cl)cc(N=Nc2ccc(O)cc2O)c1O` the AC50 was “inactive”. For `CCCCN(C(=O)CSc1nnc(-c2ccc(Cl)cc2)o1)c1c(N)n(CC(C)C)c(=O)[nH]c1=O`, the AC50 was “inactive”. For `COc1ccc(NS(=O)(=O)c2cccc3ccccc23)cc1`, the AC50 was “inactive”. For `CCn1nc(-c2ccccc2)c2nc3ccccc3nc21`, the AC50 was 24.2 µM (active). In the case of `Nc1ccccc1C(=O)N1O[C@@H]2C=C[C@H]1CC2`, the AC50 is reported as “inactive”. For `CCOC(=O)c1sc(NC(=O)CSC(=S)N2CCN(C)CC2)nc1C`, the AC50 was “inactive”. In the case of `CN1CCc2c(sc(NC(=O)c3ccc4ccccc4c3)c2C(N)=O)C1`, the AC50 is reported as “inactive”. With `O=C(O)COc1ccc2c(c1)O/C(=C\c1ccco1)C2=O` the AC50 was “inactive”. For `CCNc1ccc2noc3c2c1C(=O)c1ccccc1-3`, the AC50 was 0.935 µM (active). With `CC[C@@]1(O)C(=O)OCc2c1cc1n(c2=O)Cc2cc3c(CN(C)C)c(O)ccc3nc2-1` the AC50 was 3.8 µM (active). In the case of `Cc1cc(C)n2nc(C(=O)OC(C)C(=O)c3cc(C)c(C)cc3C)nc2n1` (stereo not drawn), the AC50 is reported as “inactive”. In the case of `CCN(CC(=O)NCc1cccs1)C(=O)c1ccc(S(=O)(=O)Nc2ccccc2C)cc1`, the AC50 is reported as “inactive”.
